40 molecules from PubChem BioAssay (NCI) can be followed below.

About 83,000 compounds went through this panel and 20% of them were active in at least one assay; those are over-represented in the sample as a whole.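 Assay: single dose, 48 h. Readout: percent growth (0 = no net growth; negative = cell death). Active: <10.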 The source made the active and inactive calls.

The test system of this assay is HL-60(TB) leukemia. Description: NCI-60 one-dose screen, 48 h (100 = growth as untreated, 0 = no growth, -100 = all killed). Conditions: 10 µM unless noted.
With `Cn1c(=O)c2c(nc(N3CCCC3)n2C)n(C)c1=O`, the growth is 95.4% (inactive). For `CCOc1ccc2nc(SCc3nc4n(n3)S(=O)(=O)c3ccccc3N4C)sc2c1`, the growth was 12.9% (inactive). Then `CCCc1n(Cc2ccc3ccccc3c2)cc[n+]1Cc1ccc2ccccc2c1`, with -53.1% (active); and `CCCCCCC/C=C/[C@H]1O[C@]2(O)C(=O)C=C3C[C@@H](O[C@@H]4O[C@H](CO)[C@@H](O)C(O)[C@@H]4O)C[C@@H]3[C@H]2C=C1C` (stereo not given in full), with -46.4% (active); and `CCCCCCCCCCC[C@@H](C[C@H]1OC(=O)[C@H]1CCCCCC)OC(=O)[C@@H](CC(C)C)NC=O`, with -3.28% (active).

With `CCCCC(CCc1ccccn1)C(=O)c1ccccc1` (stereo not given), the growth is 110% (inactive).

On to `C=C(C)[C@@H]1CC[C@]2(COC3CCCCO3)CC[C@]3(C)[C@H](CC[C@@H]4[C@@]5(C)C=C(C=O)C(=O)C(C)(C)[C@@H]5CC[C@]43C)[C@@H]12` (stereo not given in full), for which the growth is -25.8% (active). As to `CN(C)Cc1ccc(O)c(C(=O)O)c1`, the growth was 107% (inactive). Take `CC/C=C\C[C@H](O)C/C=C1/C(=O)C=C[C@@H]1C/C=C\CCCC(=O)OC`: the growth was -12.3% (active). In the case of `COc1cc(C)cc2oc3oc(=N)c(C(=O)c4ccccc4)cc3c(=O)c12`, the growth is 112% (inactive). With `OCC(O)COc1ccc(Cl)cc1Cl` (stereo not given) the figure was 103% (inactive). Then `O=C(O)C(CCc1ccccc1)NCc1ccccc1` (stereo not given), with 110% (inactive); and `Oc1ccccc1/C=N\Nc1ccccc1`, with 16.5% (inactive). With `CCOC(=O)c1coc(C(=O)OCC)c1C(=O)OCC` the figure was 105% (inactive).

As to `C=C1CCC2C(C)(CO)C(O)CCC2(C)C1C/C=C1/C(=O)OCC1O/C=C/c1ccccc1` (stereo not given), the growth is 7.31% (active). With `Nc1c(C(=O)c2ccc(Cl)cc2)sc(Nc2ccccc2)c1-c1nc2ccccc2s1` the figure was 69.6% (inactive); with `Cc1ccc(NC(=O)Nc2nc3ccccc3s2)cc1NC(=O)Nc1nc2ccccc2s1`, 106% (inactive). As for `COc1ccc(CNc2ccc3nc(CCC4CCCCC4)[nH]c3c2)cc1`, the growth is 54.8% (inactive). For the molecule `CS(=O)(=O)Nc1cncc(-c2ccc3ncnc(Nc4ccc(F)c(Cl)c4)c3c2)c1`, the growth is 6.11% (active). Then `CCOc1ccccc1/C=N/Nc1nc2ccccc2o1`, with 98.6% (inactive); and `CCC(CCC(C)C1CCC2C3CC=C4CC(O)CCC4(C)C3CCC12C)C(C)C` (stereo not given) (tested in a mixture with another compound), with 82.5% (inactive); and `COc1cc2nccc(Oc3ccc(NC(=O)C4(C(=O)Nc5c(F)cc(F)cc5F)CC4)cc3)c2cc1Oc1ccc(N)cn1`, with 38.3% (inactive).

For the molecule `CCCCCCCCCCCCOB(OCCCCCCCCCCCC)OCCCCCCCCCCCC`, the growth was 107% (inactive). `C#CCOc1ccc(C2=NN(CC3CC3)C3N=C(Cl)c4ncn(CC5CC5)c4N23)cc1OCC#C` (stereo not given): the growth is 99.1% (inactive). `c1ccc(-c2n(Cc3ccc4ccccc4c3)cc[n+]2Cc2ccc3ccccc3c2)cc1`: the growth was -47.6% (active). With `Cc1cc2cn3c4cccnc4[nH]c(=O)c3c2cc1C` the figure was -32.6% (active); with `O=c1ccn(C2CC=C(CO)O2)c(=O)[nH]1` (stereo not given), 91.9% (inactive). With `Cc1sc2ncn(CC(=O)Nc3ccc(S(N)(=O)=O)cc3)c(=O)c2c1C`, the growth was 103% (inactive). Then `BrC1CC(Br)c2c1c1c(c3c2C(Br)CC3Br)C(Br)CC1Br` (stereo not given), with 55.7% (inactive); and `CSc1nc2sc3c(c2c(=O)n1-c1ccc(C(C)C)cc1)CCC(=O)C3`, with 6.88% (active); and `CCc1cccc(C)c1NC(=O)c1sc2nc3c(cc2c1N)CCCCC3`, with -10.5% (active). With `C#Cc1cccc(Nc2ncnc3ccc(-c4cnc(Cl)c(NS(C)(=O)=O)c4)cc23)c1`, the growth was -5.77% (active). Then `COc1cc([C@@H](CCO)C[C@H](C)c2ccc3ccccc3c2)cc(OC)c1OC`, with 6.14% (active). Then `Cc1cc(C#Cc2ccccc2)ccc1-n1c(/C=C/c2ccc(F)cc2)nc2ccccc2c1=O`, with 34.3% (inactive); and `COC(=O)/C(CCC=C(C)C)=C1\[C@@H](OC(C)=O)C[C@@]2(C)[C@H]1CC(=O)[C@H]1[C@@]3(C)CC[C@H](NCc4ccccc4)[C@@H](C)[C@@H]3CC[C@@]12C`, with 84.7% (inactive); and `COc1cc(/C=C/C(=O)c2ccc(F)cc2)ccc1OCCCCOc1cc2c(cc1OC)C(=O)N1CCCC1C=N2` (stereo not given), with -32.6% (active). Take `CN(C)/N=C/c1ccccc1O`: the growth was 97.1% (inactive). Turning to `CC(C)(C)OC(=O)N1C/C(=C\c2ccoc2)C(=O)/C(=C/c2ccoc2)C1`, the growth was 87.6% (inactive). With `CSc1nc(S(C)(=O)=O)nc2[nH]c(=O)[nH]c12` the figure was 108% (inactive). With `CC1CCC(n2cnc3c(Cl)ncnc32)O1` (stereo not given) the figure was 112% (inactive).
